Screens deposited in PubChem by National Center for Advancing Translational Sciences (NCATS).
This excerpt belongs to a sample that is enriched for hits.
nsP2pro inh – Primary qHTS for inhibitors of NSP2Pro chikungunya virus (CHIKV) | AID 1964107, 2024 | Polyprotein P1234 (Chikungunya virus (strain S27-African prototype)), Q8JUX6 | Potency, µM (doses to about 24.9 µM), hits mostly inhibitors | FRET peptide cleavage, nsP2pro, fluorescence 1 h | 1.1% of 31,000 active; also: nearly all actives have a fitted effect of over 60% in size
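Purified recombinant nsP2pro (150 nM final) in 10 mM Tris-HCl pH 8.0 with 0.01% Tween 20 was preincubated 15 min at room temperature with compound (7 concentrations, up to 25 uM). FRET peptide 2 substrate (2.5 uM final) was then added; fluorescence was read after 1 h.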
CHIKV nsP2 cell – Secondary cell base assay for inhibitors of NSP2Pro Chikungunya virus (CHIKV) | shares compounds with nsP2pro inh | cell-based CHIKV nsP2 protease reporter assay | Potency, µM (doses to about 51.1 µM), most hits filed as inhibitors | 10% of 450 active | AID 1964100, 2024; also: nearly all actives have a fitted effect of over 70% in size
NSP2 full ctr – Selectivity profile for inhibitors of NSP2Pro chikungunya virus (CHIKV): Full length NSP2 enzyme counterscreen (CHIKV-NSP2) | shares compounds with nsP2pro inh | Full-length CHIKV NSP2 protease enzymatic counterscreen | Potency, µM (doses to about 50.7 µM), hits mostly inhibitors | 39% of 410 active; also: nearly all actives have a fitted effect of over 65% in size
Furin counterscr – Selectivity profile for inhibitors of NSP2Pro chikungunya virus (CHIKV): Human furin counterscreen | AID 1964102, 2024 | 6% of 410 active | Recombinant human furin enzymatic counterscreen, fluorogenic substrate | shares compounds with nsP2pro inh | Potency, µM (highest dose often 50.6 µM), usual class: inhibitors
nsP2 NS23 pep – Selectivity profile for inhibitors of NSP2Pro chikungunya virus (CHIKV): Endogenous NS2/3 peptide Counterscreen | AID 1964103, 2024 | shares compounds with nsP2pro inh | 34% of 410 active | Potency, µM (doses to about 51 µM), most hits filed as inhibitors | Purified CHIKV nsP2 protease, endogenous NS2/3 peptide cleavage; also: nearly all actives have a fitted effect of over 55% in size
Papain cs – Selectivity profile for inhibitors of NSP2Pro chikungunya virus (CHIKV): Papain Counterscreen | shares compounds with nsP2pro inh | 5% of 410 active | Potency, µM (titrated, usually from 51 µM), hits mostly inhibitors | purified papain protease activity, enzymatic inhibition
Target sequence (P00784 whole entry, looked up): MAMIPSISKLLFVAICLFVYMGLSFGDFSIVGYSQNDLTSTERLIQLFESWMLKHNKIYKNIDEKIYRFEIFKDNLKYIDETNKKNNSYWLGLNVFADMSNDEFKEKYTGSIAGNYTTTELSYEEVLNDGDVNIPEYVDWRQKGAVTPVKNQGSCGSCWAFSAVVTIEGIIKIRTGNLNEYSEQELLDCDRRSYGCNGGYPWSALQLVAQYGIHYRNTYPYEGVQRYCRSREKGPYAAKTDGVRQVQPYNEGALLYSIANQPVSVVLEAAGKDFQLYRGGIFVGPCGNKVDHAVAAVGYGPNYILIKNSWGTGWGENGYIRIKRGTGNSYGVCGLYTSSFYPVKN
nsP2pro conf qHTS – Confirmatory qHTS for inhibitors of NSP2Pro chikungunya virus (CHIKV); shares compounds with nsP2pro inh; CHIKV nsP2 protease enzymatic activity, qHTS; Potency, µM (highest dose often 25.5 µM), most hits filed as inhibitors; 43% of 410 active; AID 1964105, 2024; also: nearly all actives have a fitted effect of over 75% in size
HCV NS3 counter – Selectivity profile for inhibitors of NSP2Pro chikungunya virus (CHIKV): NS34A-HCV Counterscreen. AID 1964106, 2024. 20% of 410 active. shares compounds with nsP2pro inh. HCV NS3/4A protease biochemical counterscreen. Potency, µM (top dose mostly 50.9 µM), usual class: inhibitors; also: nearly all actives have a fitted effect of over 55% in size
Hits are given with their value. Calls follow the shape of the full dose curve.

Results for O=C(Nc1ccc(Cl)nc1)c1ccc2ccnn2c1 ?
nsP2pro inh: inactive

What do the screens show for `Cc1[nH]cnc1CN1CCc2nc(C(=O)NCCOc3ccccc3)oc2CC1`?
nsP2pro inh: inactive

What do the screens show for `O=C(Nc1cccc(F)c1)[C@@H]1C[C@@H](c2cccc(C(F)(F)F)c2)N(CC2CCOCC2)C1`?
nsP2pro inh: inactive

How did Cc1cc(C)cc(NC(=O)N2CCC(CCc3nc(C4CCOCC4)no3)CC2)c1 do in these assays?
nsP2pro inh: inactive

Results for Cc1cn([C@H]2O[C@@H](CO)[C@H](O)[C@H]2F)c(=O)[nH]c1=O ?
nsP2pro inh: inactive

Results for O=C(Nc1ccc(Cl)c(S(=O)(=O)N2CCOCC2)c1)c1ccccc1 ?
nsP2pro inh: inactive

What do the screens show for `Cc1nc(C(C)N(C)c2ncnc3ccc(-c4ccc5c(c4)OCO5)cc23)cs1` (configuration not stated)?
nsP2pro inh: inactive

Results for CC(C)CNC(=O)c1cc(-c2ccsc2)nc2c1cnn2C ?
nsP2pro inh: inactive

How did CC(C)N(CCC(=O)c1ccc2ccccc2c1)Cc1ccccc1 do in these assays?
nsP2pro inh: 0.56µM; CHIKV nsP2 cell: inconclusive; NSP2 full ctr: 0.92µM; Furin counterscr: inactive; nsP2 NS23 pep: 5.8µM; Papain cs: inactive; nsP2pro conf qHTS: 0.5µM; HCV NS3 counter: inactive

How did O=C(NCCc1ccccc1)N1CC(c2noc(C3CCCN3CC3CC3)n2)C1 (configuration not stated) do in these assays?
nsP2pro inh: inactive

How did COC(=O)c1c(NC(=O)CCCOc2cccc(C)c2)sc2c1CCC2 do in these assays?
nsP2pro inh: inactive

Results for FC(F)(F)c1ccccc1-c1nc(NCc2ccc(-c3cccc4ccccc34)cc2)c2ccccc2n1 ?
nsP2pro inh: inactive

Results for CCOC(=O)C1CCN(C(=O)Cn2ncc3c4ccccc4n(C)c3c2=O)CC1 ?
nsP2pro inh: inactive

Results for COc1ccc2cc(CNc3ccccc3)c(=O)n(CC(=O)Nc3ccc(C(C)=O)cc3)c2c1 ?
nsP2pro inh: inactive

What do the screens show for `CCN(CC)C(=O)[C@@H]1CCC[C@@H](NC(=O)c2ccc(OC)cc2)CN(C)C(=O)C1`?
nsP2pro inh: inactive

What do the screens show for `COc1ccc(-c2ncc(CN3CCCC4(C3)CN(C)C(=O)O4)cn2)cc1` (configuration not stated)?
nsP2pro inh: inactive

How did COCCN1C(=O)CC[C@]2(C(=O)N3CCCCCC3)CCCC[C@@H]12 do in these assays?
nsP2pro inh: inactive

Results for Cc1cc(C)cc(NC(=O)c2cnn(-c3ccc(C)c(C)c3)c2C2CCNCC2)c1 ?
nsP2pro inh: inactive

Results for CCOC(=O)Cn1cccc1-c1nc(-c2ccc(OC)cc2)c(-c2ccc(OC)cc2)s1 ?
nsP2pro inh: 6.2µM; CHIKV nsP2 cell: inactive; NSP2 full ctr: inconclusive; Furin counterscr: inactive; nsP2 NS23 pep: inactive; Papain cs: inactive; nsP2pro conf qHTS: inactive; HCV NS3 counter: inactive

What do the screens show for `C/C=C/c1ccc(OC)cc1`?
nsP2pro inh: inactive

Results for N#Cc1ccnc(N2C(=O)CC[C@H]2C(=O)N(c2cncc(F)c2)[C@H](C(=O)NC2CC(F)(F)C2)c2ccccc2Cl)c1 ?
nsP2pro inh: inconclusive; CHIKV nsP2 cell: inconclusive; NSP2 full ctr: inactive; Furin counterscr: inactive; nsP2 NS23 pep: inactive; Papain cs: inactive; nsP2pro conf qHTS: inactive; HCV NS3 counter: inconclusive

What do the screens show for `Cc1ccc(CNc2ccccc2C(=O)Nc2nc(-c3ccccc3)cs2)cc1`?
nsP2pro inh: inactive

How did Cc1nn(C)c(C)c1CCC(=O)NCCc1ncc(C)n1Cc1ccc(F)cc1 do in these assays?
nsP2pro inh: inactive

Results for Oc1ccc(CNc2ccccc2C(F)(F)F)c2cccnc12 ?
nsP2pro inh: inactive

Results for COc1cccc2sc(N(Cc3cccnc3)C(=O)C3COc4ccccc4O3)nc12 (configuration not stated) ?
nsP2pro inh: inactive

Results for O=C(O)c1ccc(Cc2c(-c3cccc(-c4ccccc4)c3)[nH]n(-c3nc(C(=O)O)cs3)c2=O)cc1 ?
nsP2pro inh: inactive

Results for CCCCc1ccc(NC(C)=O)c(C)c1 ?
nsP2pro inh: inactive

How did CCC(C)/C=C(C)/C=C/C1=CC2=CC(=O)C3(C)OC(C)(O)C(C(=O)OC)C3C2=CO1 (configuration not stated) do in these assays?
nsP2pro inh: inconclusive; CHIKV nsP2 cell: inactive; NSP2 full ctr: inactive; Furin counterscr: inactive; nsP2 NS23 pep: inactive; Papain cs: inactive; nsP2pro conf qHTS: inconclusive; HCV NS3 counter: inactive

Results for O=C(NC1CCN(C(=O)c2ccc(-c3cncnc3)cc2)CC1)c1ccccc1F ?
nsP2pro inh: inactive

Results for CCNC(=O)N[C@@H]1C=C[C@@H](c2c(C)nn(-c3ccc(OC)cc3)c2C)C1 ?
nsP2pro inh: inactive

What do the screens show for `O=C(N[C@H](c1ccccn1)C1CC(O)C1)c1ccc(Cn2cccn2)o1` (some centres not stated)?
nsP2pro inh: inactive

What do the screens show for `Cc1nn(-c2ccccn2)c(C)c1[C@@H]1C=C[C@@H](NC(=O)NC(C)C)C1`?
nsP2pro inh: 10µM; CHIKV nsP2 cell: inconclusive; NSP2 full ctr: 18.8µM; Furin counterscr: inactive; nsP2 NS23 pep: inconclusive; Papain cs: inactive; nsP2pro conf qHTS: 13µM; HCV NS3 counter: 13.3µM

Results for O=C1c2ccccc2NC(c2ccc(-c3ccc(-c4ccccc4)cc3)o2)N1O (configuration not stated) ?
nsP2pro inh: inactive

How did Cc1nc(C2CCN(C(=O)Cc3ccccc3)CCN2C(=O)Cc2ccccc2)n[nH]1 (configuration not stated) do in these assays?
nsP2pro inh: inconclusive; CHIKV nsP2 cell: inactive; NSP2 full ctr: inconclusive; Furin counterscr: inactive; nsP2 NS23 pep: inconclusive; Papain cs: inactive; nsP2pro conf qHTS: inconclusive; HCV NS3 counter: inconclusive

How did OCCN1C[C@H](O)[C@@H](O)[C@H](O)[C@H]1CO do in these assays?
nsP2pro inh: inactive

Results for CCC1C(O)C2C3CCC(C(C)CCC(=O)O)C3(C)CCC2C2(C)CCC(O)CC12 (configuration not stated) ?
nsP2pro inh: inactive
